# Laboratory results reported in PubChem BioAssay (NCATS).
# Inconclusive results are not listed. Where a call stands in place of a potency, no number is given. Active and inactive are the calls of the source. Unless noted, calls follow the shape of the dose curve; as a rule, active = well fitted curve in the direction sought with a large enough effect; inconclusive = small, poorly fitted or top-dose-only effect, or another doubt; inactive = no such curve, though single readings can be large; an effect the other way counts as inactive or inconclusive.
# Key:
# [1] = target: Alpha-galactosidase (Coffea arabica) (UniProt Q42656); experiment: Counterscreen for Glucocerebrosidase Inhibitors: qHTS Assay for Coffee Bean alpha-Galactosidase at pH 4.5 (AID 957); conditions: purified coffee bean alpha-galactosidase, fluorogenic substrate; series mostly up to 76.9 µM
# Summary of the method: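 Fluorogenic read-out: 4-methylumbelliferone at Ex 365/Em 440 nm after NaOH/glycine stop (pH 10). Enzyme 2 nM, 4-MU-alpha-galactoside 80 uM, citrate buffer pH 4.5, 20 min RT; normalized to no-enzyme and enzyme controls.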
# [2] = Confirmation and Secondary Assay for Modulators of Hemoglobin Beta Chain Splicing at IVS2 705 locus (AID 930); conditions: HeLa EGFP-705 splicing reporter, GFP fluorescence, 48 h; series mostly up to 46.1 µM;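 also: HeLa cells stably expressing the EGFP-705 splicing reporter; GFP fluorescence per well restored by corrected splicing of the IVS2-705 intron in EGFP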
# Summary of the method: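 Secondary splice-site specificity test uses HeLa expressing CMV-driven EGFP interrupted by IVS2-705; cells were treated 2 days at 37C with 500 nM antisense PNA as positive control.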
# [3] = target: Muscarinic acetylcholine receptor M1 (Rattus norvegicus) (UniProt P08482); experiment: qHTS Assay for Antagonists of Acetylcholine Muscarinic M1 Receptor: Measurement of IP-One Response (AID 944); conditions: CHO-M1 cells, IP-One HTRF, antagonist mode; series mostly up to 46.1 µM; also: potency is read from the fitted curve at half-maximal effect; nearly all actives have a fitted effect of over 75% in size
# Summary of the method: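 Read-out: HTRF competition between d2-IP1 and Eu-cryptate anti-IP1 antibody, emission 620 and 665 nm. Stimulus was carbachol, EC80 (200 nM), for 30 min in M1-CHO cells (rat receptor), after 10 min compound pre-treatment.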
# [4] = target: Pyruvate kinase (Leishmania mexicana) (UniProt Q27686); experiment: qHTS Validation Assay for Inhibitors of Leishmania Mexicana Pyruvate Kinase (AID 945); conditions: purified L. mexicana pyruvate kinase, enzyme activity, E451W mutant enzyme; series mostly up to 57.5 µM
# Summary of the method: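 Read-out: luminescence from PKLight stop/detection reagent, data normalized to DMSO. Reaction: 0.2 nM E451W LmPYK, 0.5 mM PEP, 0.1 mM ADP, pH 7.2, 1 h room temperature.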
# [5] = target: Pyruvate kinase PKM (Homo sapiens) (UniProt P14618); experiment: qHTS Assay for Activators of Human Muscle Pyruvate Kinase (AID 954; active = well fitted curve in the direction sought with a large enough effect, not every such curve was filed as active); conditions: purified human muscle pyruvate kinase, luciferase-coupled luminescence, 1 h; series mostly up to 57.5 µM
# Summary of the method: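 ATP production by PKM2 detected via luciferase luminescence after 1 h room-temperature reaction (0.1 nM enzyme, PEP at Km 0.5 mM, ADP 0.1 mM, pH 7.2 imidazole buffer). Inhibition scaled to no-enzyme control; activation referenced to 0.3 nM enzyme wells.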
# [6] = Cell Viability - LYMP1-002 - Assay at 16 hr (AID 948); conditions: LYMP1-002 lymphoblastoid cell viability; series mostly up to 92.2 µM
# Summary of the method: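 Acute cytotoxicity is scored as a concentration-dependent fall in intracellular ATP in a human lymphoblastoid line (LYMP1-002) after 16 hr compound exposure at 37 C, measured by luciferase luminescence.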
# [7] = MultiTox-Fluor Cytotoxicity Assay - LYMP1-002 - Live Cells (AID 955); conditions: LYMP1-002 lymphoblastoid live-cell protease fluorescence viability; series mostly up to 46.1 µM;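 also: cells exposed to compound for 16 hours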; also: potency is read from the fitted curve at half-maximal effect
# Summary of the method: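 LYMP1-002 lymphoblastoid cells; 2500 cells/well; 16 hr compound exposure, 37 C; MultiTox-Fluor reagent 60 min RT; live-cell fluorescence Ex/Em=405/510; qHTS concentration-response, Hill-equation AC50; tetraoctylammonium bromide positive control.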
# [8] = MultiTox-Fluor Cytotoxicity Assay - LYMP1-003 - Dead Cells (AID 961); conditions: LYMP1-003 lymphoblastoid cells, dead-cell protease fluorescence; series mostly up to 92.2 µM; also: potency is read from the fitted curve at half-maximal effect; nearly all actives have a fitted effect of over 70% in size
# Summary of the method: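 Dead-cell protease release, detected as bis-AAF-R110 fluorescence at 485/520 nm, was measured in LYMP1-003 cells after 16 h compound treatment at 37 C. AC50 values came from Hill-modeled qHTS curves normalized to DMSO (0%) and 15 uM tetraoctylammonium bromide (100%).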
# [9] = MultiTox-Fluor Cytotoxicity Assay - LYMP1-003 - Live Cells (AID 962); conditions: LYMP1-003 lymphoblastoid cells, MultiTox-Fluor live-cell protease fluorescence; series mostly up to 92.2 µM;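 also: cells exposed to compound for 16 hours at 37 °C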; also: potency is read from the fitted curve at half-maximal effect
# Summary of the method: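 Readout: live-cell fluorescence (Ex/Em=405/510) from GF-AFC cleavage after 60 min MultiTox-Fluor reagent at room temperature. Lymphoblastoid LYMP1-003 cells, 16 hr compound treatment, 37 C. Concentration-response fitted to standard Hill equation for AC50.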
# [10] = Cell Viability - LYMP1-003 - Assay at 24 hr (AID 963); conditions: LYMP1-003 lymphoblastoid cell viability; series mostly up to 92.2 µM
# Summary of the method: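 CellTiter-Glo luminescence (intracellular ATP) read after 24 hr, 37 C compound exposure of 2500 LYMP1-003 human lymphoblastoid cells/well in complete medium; qHTS concentration series; AC50 via standard Hill equation.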
# [11] = MultiTox-Fluor Cytotoxicity Assay - LYMP1-001 - Dead Cells (AID 946); conditions: LYMP1-001 lymphoblastoid cells, dead-cell protease fluorescence; series mostly up to 92.2 µM; also: potency is read from the fitted curve at half-maximal effect
# Summary of the method: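 Cytotoxicity as increased dead-cell protease fluorescence (bis-AAF-R110, 485/520 nm), read 60 min after MultiTox-Fluor reagent. Human lymphoblastoid line exposed 16 h; Hill-fitted AC50, with DMSO as 0% and 15 uM tetraoctylammonium bromide as 100%.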
# [12] = MultiTox-Fluor Cytotoxicity Assay - LYMP1-002 - Dead Cells (AID 960); conditions: LYMP1-002 lymphoblastoid cells, dead-cell protease fluorescence; series mostly up to 46.1 µM; also: potency is read from the fitted curve at half-maximal effect; nearly all actives have a fitted effect of over 60% in size
# Summary of the method: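 Readout: fluorescence at 485/520 from cell-impermeant bis-AAF-R110 cleaved by proteases leaking from damaged cells. LYMP1-002 lymphoblastoid line, 16 hr compound treatment at 37 C, concentration-response in qHTS format; Hill-equation AC50 values.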
# [13] = Cell Viability - LYMP1-003 - Assay at 40 hr (AID 964); conditions: LYMP1-003 lymphoblastoid viability; series mostly up to 92.2 µM; also: potency is read from the fitted curve at half-maximal effect; nearly all actives have a fitted effect of over 60% in size
# Summary of the method: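 LYMP1-003 lymphoblastoid cells, 2500/well; 5 hr preincubation, 40 hr compound exposure, 37 C; CellTiter-Glo 30 min RT; luminescence; Hill-fit AC50. Positive control tetraoctylammonium bromide.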
# Alpha-galactosidase (Coffea arabica), sequence (Q42656 whole entry, looked up): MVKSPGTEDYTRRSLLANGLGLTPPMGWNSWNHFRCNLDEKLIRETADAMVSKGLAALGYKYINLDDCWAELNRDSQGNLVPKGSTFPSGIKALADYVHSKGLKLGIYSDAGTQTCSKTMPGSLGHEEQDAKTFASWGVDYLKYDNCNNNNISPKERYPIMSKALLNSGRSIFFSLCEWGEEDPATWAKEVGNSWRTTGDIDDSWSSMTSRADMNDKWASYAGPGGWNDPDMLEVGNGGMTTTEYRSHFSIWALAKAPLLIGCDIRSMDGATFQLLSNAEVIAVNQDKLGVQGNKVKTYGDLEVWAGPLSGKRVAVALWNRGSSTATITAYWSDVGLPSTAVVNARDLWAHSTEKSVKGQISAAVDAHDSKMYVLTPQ
# Pyruvate kinase (Leishmania mexicana), sequence (Q27686 2-499 E452W): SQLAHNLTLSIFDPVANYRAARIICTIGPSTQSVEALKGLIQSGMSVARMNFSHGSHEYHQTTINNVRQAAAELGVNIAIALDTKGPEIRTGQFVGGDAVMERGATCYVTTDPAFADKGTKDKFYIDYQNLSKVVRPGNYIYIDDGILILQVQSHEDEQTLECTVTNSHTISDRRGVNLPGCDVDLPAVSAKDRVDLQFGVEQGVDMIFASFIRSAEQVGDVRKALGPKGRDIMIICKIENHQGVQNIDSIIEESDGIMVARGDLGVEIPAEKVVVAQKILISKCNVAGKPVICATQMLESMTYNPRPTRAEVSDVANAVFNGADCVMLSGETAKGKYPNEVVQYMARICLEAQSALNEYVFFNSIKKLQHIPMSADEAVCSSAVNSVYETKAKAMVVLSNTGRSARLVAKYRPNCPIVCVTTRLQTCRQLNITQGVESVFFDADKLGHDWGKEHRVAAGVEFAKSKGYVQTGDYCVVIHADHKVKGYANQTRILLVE
# Muscarinic acetylcholine receptor M1 (Rattus norvegicus), sequence (P08482 whole entry, looked up): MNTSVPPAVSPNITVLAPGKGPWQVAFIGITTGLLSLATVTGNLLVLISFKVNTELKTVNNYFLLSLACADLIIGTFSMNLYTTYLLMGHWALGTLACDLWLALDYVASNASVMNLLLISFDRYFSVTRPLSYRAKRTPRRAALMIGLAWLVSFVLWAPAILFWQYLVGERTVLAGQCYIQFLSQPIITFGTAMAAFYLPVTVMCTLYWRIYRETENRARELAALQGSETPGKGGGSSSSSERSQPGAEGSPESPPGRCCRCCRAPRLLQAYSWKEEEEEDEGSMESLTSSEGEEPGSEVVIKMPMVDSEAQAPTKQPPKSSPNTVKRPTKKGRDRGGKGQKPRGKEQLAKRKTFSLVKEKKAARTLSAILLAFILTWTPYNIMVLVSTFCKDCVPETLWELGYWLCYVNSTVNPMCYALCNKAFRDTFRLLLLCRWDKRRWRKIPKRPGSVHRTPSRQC
# Pyruvate kinase PKM (Homo sapiens), sequence (P14618 whole entry, looked up): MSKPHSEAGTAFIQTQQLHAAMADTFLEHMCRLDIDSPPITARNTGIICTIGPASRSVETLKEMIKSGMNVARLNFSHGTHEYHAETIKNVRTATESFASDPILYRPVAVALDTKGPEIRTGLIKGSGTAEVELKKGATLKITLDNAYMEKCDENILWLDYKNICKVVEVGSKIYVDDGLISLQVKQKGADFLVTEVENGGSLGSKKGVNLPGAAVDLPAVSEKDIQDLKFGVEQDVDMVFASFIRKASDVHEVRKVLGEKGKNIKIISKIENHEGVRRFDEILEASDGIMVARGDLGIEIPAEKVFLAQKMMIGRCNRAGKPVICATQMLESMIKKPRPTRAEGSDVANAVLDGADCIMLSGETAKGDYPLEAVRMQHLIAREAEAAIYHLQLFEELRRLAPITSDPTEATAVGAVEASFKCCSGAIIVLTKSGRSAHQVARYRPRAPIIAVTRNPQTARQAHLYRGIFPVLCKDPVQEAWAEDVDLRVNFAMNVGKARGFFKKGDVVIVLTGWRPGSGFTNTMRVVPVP
structure (smiles),measurement,setting,value
Cc1cn[nH]c1,outcome,[1],inactive
Nc1ncn([C@@H]2O[C@H](CO)[C@@H](O)[C@H]2O)c(=O)n1,outcome,[1],inactive
CC(CCc1ccccc1)NC(C)C(O)c1ccc(O)cc1 (stereo not drawn),outcome,[2],inactive
OCCN1CCN(CCCN2c3ccccc3Sc3ccc(C(F)(F)F)cc32)CC1,outcome,[1],inactive
Cc1nc2n(c(=O)c1CCN1CCC(c3noc4cc(F)ccc34)CC1)CCCC2,Potency,[3],12.6 µM (active)
same,outcome,[1],inactive
CC(=O)N[C@@H](CS)C(=O)O,outcome,[1],inactive
CN1CCN(C2=Nc3cc(Cl)ccc3Nc3ccccc32)CC1,outcome,[1],inactive
CCC(COC(=O)c1cc(OC)c(OC)c(OC)c1)(c1ccccc1)N(C)C (stereo not drawn),outcome,[2],inactive
COc1ccc(C(CN(C)C)C2(O)CCCCC2)cc1 (stereo not drawn),outcome,[2],inactive
CC(=O)CCCCn1c(=O)c2c(ncn2C)n(C)c1=O,outcome,[1],inactive
O=C(c1ccc(OCCN2CCCCC2)cc1)c1c(-c2ccc(O)cc2)sc2cc(O)ccc12,outcome,[1],inactive
N#CC(C#N)=Cc1ccc(O)c(O)c1,outcome,[4],inactive
same,outcome,[5],inactive
same,outcome,[1],inactive
O=[N+]([O-])c1cc([As](=O)(O)O)ccc1O,outcome,[2],inactive
CN1CCC[C@@H]1CCO[C@](C)(c1ccccc1)c1ccc(Cl)cc1,outcome,[1],inactive
Cn1ccc2cc3c(cc21)CCN3C(=O)Nc1cccnc1,outcome,[1],inactive
CC[N+](C)(C)c1cccc(O)c1,outcome,[1],inactive
CC(C)=CC1C(C(=O)OCc2cccc(Oc3ccccc3)c2)C1(C)C (stereo not drawn),outcome,[2],inactive
CCOC(=O)N1CCC(=C2c3ccc(Cl)cc3CCc3cccnc32)CC1,outcome,[1],inactive
CN[C@H]1CC[C@@H](c2ccc(Cl)c(Cl)c2)c2ccccc21,outcome,[1],inactive
CC(=O)Nc1nnc(S(N)(=O)=O)s1,outcome,[1],inactive
Clc1ccc(COC(Cn2ccnc2)c2ccc(Cl)cc2Cl)cc1 (stereo not drawn),outcome,[2],inactive
same,outcome,[6],inactive
same,Potency,[7],inactive
same,Potency,[8],63.1 µM (active)
same,Potency,[9],inactive
same,outcome,[10],inactive
CC(=O)Oc1ccccc1C(=O)Nc1ncc([N+](=O)[O-])s1,Potency,[11],39.8 µM (active)
same,Potency,[7],25.1 µM (active)
same,Potency,[12],25.1 µM (active)
same,Potency,[8],39.8 µM (active)
same,Potency,[9],39.8 µM (active)
same,Potency,[13],12.6 µM (active)
NS(=O)(=O)c1cc2c(cc1Cl)NC=NS2(=O)=O,outcome,[1],inactive
O=C1CCc2cc(OCCCCc3nnnn3C3CCCCC3)ccc2N1,outcome,[1],inactive
NCCc1cc(O)c(O)cc1O,outcome,[2],inactive
